Experimental findings from PubChem BioAssay AID463173 (ICCB-Longwood Screening Facility, Harvard Medical School, 2010) are described below.

Values joined by “and” are separate entries in the source; they are usually repeats but may differ in a detail not shown here. Identical values can stand only once. Out of some 52,000 compounds screened, about 4,300 (8.3%) were called active. Cut-off read from the data, not from the text of the source: active = survival mostly below about 52% (no sharp cut-off); inactive = mostly above about 56%. The sample as a whole holds a higher share of actives than the screen did. The source holds several records for some structures; these can differ, active in one and inactive in another.

The subject of this assay is DeltatarO mutant. Description: S. aureus survival, RN4220 and DeltatarO strains – OD600, teichoic acid synthesis inhibitors, primary screen (AID 463173). The following applies: S. aureus RN4220 wild type/DeltatarO growth, OD600, 18 h, stronger effect = lower value, screened at 18.75 µg/mL (by protocol).
Regarding `CCc1ccc(NC(=O)CC(c2cc(OC)c(OC)c(OC)c2)N2Cc3ccccc3C2=O)cc1` (stereo not drawn), the survival was 79% (inactive).

For the compound `COc1ccc(N2CCN(C(=O)CS(=O)(=O)c3cccc4nsnc34)CC2)cc1`, the survival was 107% (inactive). The figure for `COc1ccc(CN(C)c2ccc(-c3nc(-c4ccc(OC)c(OC)c4)no3)cc2[N+](=O)[O-])cc1` is 62% (inactive).

Regarding `O=C(NCc1ccccc1Cl)C1CCCN(C(=O)c2cnn(-c3ccc(F)cc3)c2-n2cccc2)C1` (stereo not drawn), the survival is 67% (inactive).

Take `CCc1nnc(NC(=O)c2cc(=O)c3cc(C)ccc3o2)s1`: the survival is 79% (inactive). Regarding `CCN(C(=O)c1cc2c(s1)-c1ccccc1OC2)c1cc(Cl)ccc1OC`, the survival is 15% (active). Turning to `COc1ccc(CC(=O)Nc2nc3c(s2)CC(C(C)(C)C)CC3)cc1` (stereo not drawn), the survival is 29% (active). The same measure for `CCOc1ccc(S(=O)(=O)N(CC(=O)NCc2ccccc2OC)c2ccccc2)cc1`: 37% (active); for `CC(C)(C)CC(=O)NCC(c1ccc2c(c1)OCO2)N1CCOCC1` (stereo not drawn): 80% (inactive); for `COc1ccc(Cl)cc1NC(=O)C(C)n1nnc2sc3c(c2c1=O)CCCC3` (stereo not drawn): 78% (inactive). The same measure for `CCc1ccccc1NC(=O)CSc1nnc(-c2cc(OC)c(OC)c(OC)c2)o1`: 111% (inactive).

Turning to `CC1(C)C(=O)N(CC(=O)Nc2ccc(Br)cc2F)c2ccccc21`, the survival was 89% (inactive). The same measure for `CCOc1ccc(NC(=O)CC2C(=O)N(c3ccc(OC)cc3)C(=O)N2C2CCCCC2)cc1` (stereo not drawn): 110% (inactive). The figure for `Cc1oc2ncnc(N3CCOCC3)c2c1C(=O)NCCc1ccccc1` is 89% (inactive).

With `Cc1cc2c(cc3c(SCc4ccccc4Cl)nnc(C)n32)o1`, the survival is 49% (active). The same measure for `Cc1ccccc1/C=C(\C#N)c1nc(-c2ccc(Cl)cc2)cs1`: 14% (active). Consider `Cc1ccc(-n2c(=O)c3c(C)c(C(=O)N(C)C)sc3n(CC(=O)C(C)(C)C)c2=O)cc1C`, for which the survival was 107% (inactive). The same measure for `Cc1cccc(OC(=O)c2cc(-c3ccc(C)c(C)c3)on2)c1`: -2% (active). The same measure for `CN1C(C(=O)Nc2cccc(O)c2)=CC(c2cccs2)=NS1(=O)=O`: 87% (inactive); for `CC1CCN(c2nc3c(S(=O)(=O)c4ccccc4)nnn3c3ccsc23)CC1`: 113% (inactive); for `CCC1CN(C(=O)Nc2cccc3c2CCCC3)c2ccccc2O1` (stereo not drawn): 56% (inactive).

For the compound `Cc1ccc(CCNC(=O)CCSCc2ccccc2Cl)cc1`, the survival was 20% (active). The same measure for `CC(C)(C)c1ccc(CN(Cc2ccco2)Cc2nnnn2C2CCCCC2)cc1`: 105% (inactive). The figure for `Cc1ccc(-n2c(SCC(N)=O)nc3c(oc4ccccc43)c2=O)cc1` is 69% (inactive); for `Cc1ccc(CSc2ncc(Cl)c(C(=O)Nc3nnc(C)s3)n2)cc1` it is 32% (active).

As for `Cc1ccc(-c2noc(CSc3nnc(C)n3-c3ccc(C)c(C)c3)n2)cc1`, the survival was 75% (inactive). Take `O=C(CCCn1c(=O)c2cccn2c2cccnc21)NCc1ccccc1Br`: the survival was 130% (inactive). In the case of `CCOc1ccc(CN(C(=O)c2cc(=O)c3cc(C)cc(C)c3o2)C2CCS(=O)(=O)C2)cc1` (stereo not drawn), the survival is 56% (inactive). For the compound `Cc1cccc(C)c1NC(=O)Cn1cc(C(=O)C2CC2)c2ccccc21`, the survival was 67% (inactive). Consider `Cc1ccc(C2=CC(c3ccc(Cl)cc3)n3nc(-c4ccc(C)cc4)nc3N2)cc1` (stereo not drawn), for which the survival is 44% (inactive). Consider `O=C(O)c1ccc(/C=N/n2cnnc2)cc1`, for which the survival was 111% (inactive). The figure for `CCc1nc(SC)ncc1C(=O)NCc1cccc(Br)c1` is 89% (inactive). The figure for `Cc1ccc(-c2nsc(NC(=O)c3oc4cc(C)c(Cl)cc4c3C)n2)cc1` is 74% (inactive); for `COc1ccccc1-c1cc(C(=O)NCc2ccccc2)c2c(-c3ccc(C)cc3)[nH]nc2n1` it is 80% (inactive).

In the case of `O=C(CCSCc1ccc(Cl)cc1)NCc1ccc(F)cc1Cl`, the survival was 88% (inactive). Turning to `CC(=O)Nc1ccccc1-c1nc2ccccc2n(C(C)C(=O)Nc2ccccc2C(F)(F)F)c1=O` (stereo not drawn), the survival is 98% (inactive). The same measure for `CCCNc1nc(Cl)nc(Cl)n1`: 62% (active); for `Cc1ccc(C)c(Cn2cc(CCC(=O)NC3CCCCC3)c3ccccc32)c1`: 86% (inactive). For the compound `Cc1ccc(C)c(N2CCN(C(=O)c3ccc4c(c3)N(Cc3ccc(F)cc3)C(=O)c3ccccc3S4=O)CC2)c1` (stereo not drawn), the survival is 101% (inactive).

As to `COc1ccc(CCNC(=O)C(=O)NCC(c2ccco2)S(=O)(=O)c2ccccc2)cc1OC` (stereo not drawn), the survival is 54% (inactive).

Turning to `COc1ccc(C)cc1NC(=O)C(Cc1ccccc1)NS(=O)(=O)c1cccs1` (stereo not drawn), the survival is 84% (inactive). `Cc1nnc(N2CCCC(C(=O)NCCc3ccccc3)C2)c2nn(-c3ccccc3)c(C)c12` (stereo not drawn): the survival was 94% (inactive). The figure for `COc1ccc(CNC(=O)Cn2c(=O)nc(-c3ccccc3F)c3cc(Cl)ccc32)cc1` is 72% (inactive); for `COc1cccc(N2CCN(C(=O)CCn3nc(C)c(S(=O)(=O)N4CCCC4)c3C)CC2)c1` it is 92% (inactive); for `O=C(Cn1cc(S(=O)(=O)N2CCCC2)c(S(=O)(=O)N2CCCC2)c1)Nc1cccc(F)c1` it is 98% (inactive).

As to `Cc1oc2ncn(C)c(=O)c2c1C(=O)NCc1ccc(Cl)cc1`, the survival is 84% (inactive). Consider `O=C(NCc1ccccc1Cl)c1cc2ccccc2o1`, for which the survival was 74% (inactive). The figure for `O=C(Cn1cnc2c(cnn2-c2ccccc2)c1=O)c1ccccc1` is 55% (inactive); for `Cc1ccc2cccc(NC(=O)COc3ccccc3[N+](=O)[O-])c2n1` it is 75% (inactive). As to `COc1ccc(N(CC(=O)Nc2cccc(Cl)c2C)S(=O)(=O)c2c(C)nn(C)c2C)cc1`, the survival is 62% (inactive). With `CCc1ccc(-c2nc(CSCC(=O)N3CCN(c4ccc(F)cc4)CC3)c(C)o2)cc1`, the survival is 73% (inactive). The same measure for `CCc1cccc(C)c1NC(=O)CSc1nnc(CC)n2c1cc1occc12`: 67% (inactive). Take `O=C(NCc1ccccc1Cl)c1ccc(Nc2nc3ccccc3n3nnnc23)cc1`: the survival was 84% (inactive).

Regarding `Cc1ccc(N2CC(C(=O)NCc3nnnn3-c3ccc(C)c(C)c3)CC2=O)cc1` (stereo not drawn), the survival was 69% (inactive).

With `Cc1nc(C)c(-c2ccc(SCC(=O)Nc3ccc(Cl)c(Cl)c3)nn2)s1`, the survival was 46% (active). For `Cc1cccc(NCN2C(=O)S/C(=C/c3ccc(N(C)C)cc3)C2=O)c1`, the survival was 73% (inactive). The same measure for `COc1cccc(-n2c(-c3cccc(F)c3)nc3c(cnn3-c3ccc(C)cc3)c2=O)c1`: 76% (inactive); for `Cc1ccc(C)c(NC(=O)Cn2cc(C(=O)c3ccco3)c3ccccc32)c1`: 64% (inactive); for `CCN(C(=O)c1ccc2c(=O)n3c(nc2c1)CCCCC3)c1cc(C)ccc1C`: 89% (inactive). Consider `Cc1ccc(C)c(Cn2c(=O)n(C(C)C)c(=O)c3oc4ccccc4c32)c1`, for which the survival was 51% (active). The same measure for `CSc1nc(N)c(C#N)c(C(C)C)c1C#N`: 75% (inactive); for `CCc1ccccc1NC(=O)Nc1c(C)n(C)n(-c2ccccc2)c1=O`: 88% (inactive). The same measure for `O=C(O)c1c(-c2ccccc2)oc2ccc(OCc3ccc(Cl)c(Cl)c3)cc12`: -1% (active); for `O=C1OC2(CCCC2)OC(=O)C1=CNc1ccccc1`: 96% (inactive); for `Cc1cc(C)c(Cn2c(C3CC(=O)N(c4ccc(F)cc4)C3)nc3ccccc32)c(C)c1` (stereo not drawn): 91% (inactive). `O=C(CSCc1cc(=O)c2cc(F)ccc2[nH]1)Nc1ccccc1Cl`: the survival was 94% (inactive).

In the case of `O=C(O)c1cccnc1N1CCOCC1`, the survival was 84% (inactive). Take `CCC(C)NC(=O)C1CCN(S(=O)(=O)c2ccc3c(c2)CCCN3C(C)=O)CC1` (stereo not drawn): the survival was 67% (inactive). As for `CCN1C(=O)C2(C(C#N)=C(N)SC(N)=C2C#N)c2ccccc21`, the survival is 2% (active).

Turning to `COc1cc(OC)c(NC(=O)Cn2cnc3sc(C)c(S(=O)(=O)N4CCN(C)CC4)c3c2=O)cc1Cl`, the survival was 157% (inactive).

On to `COc1ccccc1NC(=O)CN(c1cc(C)cc(C)c1)S(=O)(=O)c1c(C)[nH]c(=O)[nH]c1=O`, for which the survival is 118% (inactive). Regarding `CCc1ccccc1NC(=O)C1=C(C)C(=O)OC12CCCCCC2`, the survival was 58% (inactive). With `Cc1ccc(C)c(N2CCN(c3nc4ccc(Cl)cc4n4cnnc34)CC2)c1`, the survival is 89% (inactive). Take `O=C(NCCCN1CCN(c2ccc(F)cc2)CC1)c1cc2c(s1)-c1ccccc1OC2`: the survival is 55% (active). The same measure for `CC1Cc2ccccc2N1C(=O)CSc1nnc(-c2ccccc2)o1` (stereo not drawn): 69% (inactive). The figure for `CC(C)CCNC(=O)c1ccc2c(c1)nc1n2CCCCC1` is 86% (inactive); for `Cc1ccc(Cl)cc1NS(=O)(=O)c1ccc2oc(=O)c3ncn(C)c3c2c1` it is 124% (inactive).

Regarding `COc1cccc(CNC(=O)Cn2c(SCC(=O)Nc3ccc(F)cc3)nc3ccccc32)c1`, the survival was 8% (active). In the case of `CC(=O)N1CCCc2cc(S(=O)(=O)N3CCC(C(=O)NCCC(C)C)CC3)ccc21`, the survival was 91% (inactive). With `COc1cc2c(cc1NC(=O)C(C)Oc1ccccc1)oc1ccccc12` (stereo not drawn), the survival is -1% (active). For `COc1c(C)cc(S(=O)(=O)Nc2cccc(-c3ccc(N4CCOCC4)nn3)c2)c(C)c1C`, the survival was 91% (inactive). The same measure for `Nc1ccc2oc(-c3ccccc3Br)nc2c1`: 87% (inactive) and 39% (active); for `CCCC12CN3CC(C)(CN(C1)C3c1ccc(OCc3ccccc3)cc1)C2=O` (stereo not drawn): 80% (inactive). `CC(C)COC(=O)Cc1c(O)c2ccccc2[nH]c1=O`: the survival is 39% (active). The figure for `COc1ccc(CCNC(=O)c2cc(-c3ccc(Cl)cc3)on2)cc1OC` is 64% (inactive). The same measure for `O=C(Nc1ccccc1)c1ccc2c(O)c(S(=O)(=O)c3ccc(Cl)cc3)c(=O)[nH]c2c1`: 74% (inactive); for `CCCN(CCC)C(=O)Cn1c(=O)n(-c2ccc(CC)cc2)c(=O)c2c3c(sc21)CCC3`: 110% (inactive). `COc1ccc(NC(=O)c2sc3nc(C)c(C(=O)Nc4ccc(Cl)cc4)c(-c4ccc(Br)cc4)c3c2N)cc1`: the survival was 57% (inactive).
